Records with an inconclusive call do not appear. A call without a number means that no potency is given here. Active and inactive are the calls of the source. Calls follow the shape of the dose curve; as a rule, active = well fitted curve in the direction sought with a large enough effect; inconclusive = small, poorly fitted or top-dose-only effect, or another doubt; inactive = no such curve, though single readings can be large; an effect the other way counts as inactive or inconclusive.
Experiments:
[1] = biological target: Alpha-galactosidase (Coffea arabica) (UniProt Q42656); assay: Counterscreen for Glucocerebrosidase Inhibitors: qHTS Assay for Coffee Bean alpha-Galactosidase at pH 4.5 (AID 957); also: series mostly up to about 77 µM
Chain of Alpha-galactosidase (Coffea arabica) (Q42656 whole entry, looked up): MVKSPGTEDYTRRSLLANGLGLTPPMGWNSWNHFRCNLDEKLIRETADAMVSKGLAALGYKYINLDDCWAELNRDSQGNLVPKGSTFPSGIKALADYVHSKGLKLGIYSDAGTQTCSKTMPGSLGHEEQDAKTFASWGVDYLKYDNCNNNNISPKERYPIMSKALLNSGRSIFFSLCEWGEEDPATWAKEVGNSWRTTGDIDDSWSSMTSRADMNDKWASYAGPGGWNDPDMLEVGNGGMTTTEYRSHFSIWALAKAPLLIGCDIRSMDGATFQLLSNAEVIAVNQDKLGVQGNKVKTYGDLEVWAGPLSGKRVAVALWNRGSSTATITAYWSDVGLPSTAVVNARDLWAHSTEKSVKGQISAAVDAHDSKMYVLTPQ
How it was run: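 Quantitative HTS of compounds (0.7 nM to 77 uM) against coffee bean alpha-galactosidase at pH 4.5, measuring 4-methylumbelliferone fluorescence released from 80 uM substrate.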

[2] = biological target: Alpha-galactosidase (Coffea arabica) (UniProt Q42656); assay: Counterscreen for Glucocerebrosidase Inhibitors: qHTS Assay for Coffee Bean alpha-Galactosidase at pH 5.9 (AID 998)
How it was run: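 Enzyme 2 nM + cpd (0.7 nM–77 uM titration) + 4-MU-alpha-Gal 80 uM, pH 5.9 citrate/Tween-20, RT 20 min, NaOH/glycine stop pH 10, fluor 365/440. Normalized to no-enzyme and full-activity controls; Hill-fit AC50.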

[3] = MultiTox-Fluor Cytotoxicity Assay - LYMP1-002 - Dead Cells (AID 960); also: potency is read from the fitted curve at half-maximal effect; nearly all actives have a fitted effect of over 60% in size
How it was run: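 Concentration-dependent increases in membrane-leaked protease activity are quantified in LYMP1-002 cells after 16 hr treatment; values are normalized against DMSO and tetraoctylammonium bromide (15 uM) controls and AC50 derived by Hill modeling.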

Compound: CC1=C(C(=O)O)N2C(=O)[C@@H](NC(=O)[C@@H](N)C3=CCC=CC3)[C@@H]2SC1
- outcome [1]: inactive
- outcome [2]: inactive

Compound: CC(=O)[C@@H]1CC[C@@H]2[C@@H]3CC=C4C[C@H](OS(=O)(=O)O)CC[C@@]4(C)[C@H]3CC[C@]21C
- outcome [1]: inactive
- outcome [2]: inactive

Compound: CNc1ncnc2c1ncn2[C@H]1C[C@@H](OP(=O)(O)O)[C@H](COP(=O)(O)O)O1
- outcome [1]: inactive
- outcome [2]: inactive

Compound: CC[C@H](C)[C@@H]1O[C@]2(CC[C@@H]1C)C[C@H]1C[C@H](CC=C(C)[C@@H](O[C@H]3C[C@H](OC)[C@H](O[C@H]4C[C@H](OC)[C@H](O)[C@H](C)O4)[C@H](C)O3)[C@@H](C)C=CC=C3CO[C@@H]4[C@@H](O)C(C)=C[C@H](C(=O)O1)[C@@]34O)O2
- outcome [1]: inactive
- outcome [2]: inactive

Compound: CC(=O)O[C@]1(C(C)=O)CC[C@@H]2[C@@H]3C=C(Cl)C4=CC(=O)[C@H]5C[C@@H]5[C@]4(C)[C@H]3CC[C@]21C
- outcome [1]: inactive
- outcome [2]: inactive

Compound: C[C@H](O)[C@H](O)[C@@H]1CNc2nc(N)[nH]c(=O)c2N1
- outcome [1]: inactive
- outcome [2]: inactive

Compound: NC(N)=N[C@H](CCC(=O)O)C(=O)O
- outcome [1]: inactive
- outcome [2]: inactive

Compound: C[C@@H](Cc1ccccc1)Nc1ncnc2c1ncn2[C@@H]1O[C@@H](CO)[C@H](O)[C@@H]1O
- outcome [1]: inactive
- outcome [2]: inactive

Compound: CCn1ccnc1C[C@@H]1COc2ccccc2O1
- outcome [1]: inactive
- outcome [2]: inactive

Compound: NC(=O)C1=CN([C@@H]2O[C@@H](COP(=O)(O)OP(=O)(O)OC[C@@H]3O[C@H](n4cnc5c(N)ncnc54)[C@@H](OP(=O)(O)O)[C@@H]3O)[C@H](O)[C@@H]2O)C=CC1
- outcome [1]: inactive
- outcome [2]: inactive

Compound: COc1cc2c(cc1OC)[C@H](c1ccccc1)CN(C)CC2
- outcome [1]: inactive
- outcome [2]: inactive

Compound: CCCN(CCc1ccccc1)[C@H]1CCc2c(O)cccc2C1
- outcome [1]: inactive
- outcome [2]: inactive

Compound: COc1ccc(CCN(C)CCC[C@@](C#N)(c2cc(OC)c(OC)c(OC)c2)C(C)C)cc1OC
- outcome [1]: inactive
- outcome [2]: inactive

Compound: O=C(NCCNC[C@@H](O)COc1ccc(O)cc1)N1CCOCC1
- outcome [1]: inactive
- outcome [2]: inactive

Compound: N[C@@H]1CCN(O)C1=O
- outcome [1]: inactive
- outcome [2]: inactive

Compound: CNC(=O)[C@@H]1O[C@@H](n2cnc3c(N)ncnc32)[C@@H](O)[C@H]1O
- outcome [1]: inactive
- outcome [2]: inactive

Compound: CCCN1C[C@@H](CSC)C[C@H]2c3cccc4[nH]cc(c34)C[C@@H]21
- outcome [1]: inactive
- outcome [2]: inactive

Compound: Oc1ccc([C@@H]2CNCc3sccc32)cc1O
- outcome [1]: inactive
- outcome [2]: inactive

Compound: N[C@H](CCC(=O)NCS(=O)(=O)O)C(=O)O
- outcome [1]: inactive
- outcome [2]: inactive

Compound: CSc1nc(N)c2ncn([C@@H]3O[C@@H](COP(=O)(O)OP(=O)(O)O)[C@@H](O)[C@H]3O)c2n1
- outcome [1]: inactive
- outcome [2]: inactive

Compound: OC[C@@H]1O[C@@H](n2cnc3c(N[C@@H]4C[C@@H]5CC[C@H]4C5)ncnc32)[C@@H](O)[C@H]1O
- outcome [1]: inactive
- outcome [2]: inactive

Compound: CC(C)CN(C)c1nc(N)c(C(=O)N=C(N)N)nc1Cl
- outcome [1]: inactive
- outcome [2]: inactive

Compound: CCCCCCCCCCCCCCCCCC(=O)O[C@H](CC(=O)O)C[N+](C)(C)C
- outcome [1]: inactive
- outcome [2]: inactive

Compound: CN1CCN2c3ccccc3Cc3ccccc3[C@@H]2C1
- outcome [1]: inactive
- outcome [2]: inactive

Compound: CN1[C@@H]2CC(OC(=O)[C@@H](CO)c3ccccc3)C[C@H]1[C@H]1O[C@H]12 (stereo partly drawn)
- outcome [1]: inactive
- outcome [2]: inactive

Compound: CC1=C(C(=O)O)N2C(=O)[C@@H](NC(=O)[C@@H](N)c3ccccc3)[C@@H]2SC1
- outcome [1]: inactive
- outcome [2]: inactive

Compound: Nc1nc(Nc2ccccc2)nc2c1ncn2[C@@H]1O[C@@H](CO)[C@H](O)[C@@H]1O
- outcome [1]: inactive
- outcome [2]: inactive

Compound: CCCCCCCCCCCCC/C=C\[C@@H](O)[C@@H](N)CO
- outcome [1]: inactive
- outcome [2]: inactive

Compound: O=C(O)[C@H]1CCCNC1
- outcome [1]: inactive
- outcome [2]: inactive

Compound: CC[C@H](NC(C)C)[C@H](O)c1ccc(O)c(O)c1
- outcome [1]: inactive
- outcome [2]: inactive

Compound: Cc1cc(C)c(/C=C2/C(=O)Nc3ccccc32)[nH]1
- outcome [1]: inactive
- outcome [2]: inactive

Compound: CN(C)C/C=C(\c1ccc(Br)cc1)c1cccnc1
- outcome [1]: inactive
- outcome [2]: inactive

Compound: O=c1cc(O)cc(/C=C\c2ccc(O)c(O)c2)o1
- outcome [1]: inactive
- outcome [2]: inactive

Compound: C#CCN1C(C)=C(C(=O)OC)[C@@H](c2cccc([N+](=O)[O-])c2)C(C(=O)OCC)=C1C
- outcome [1]: inactive
- outcome [2]: inactive

Compound: N[C@@H](CO)C(=O)NNCc1ccc(O)c(O)c1O
- outcome [1]: inactive
- outcome [2]: inactive

Compound: COc1ccc(CCNC[C@H](O)c2ccc(O)cc2)cc1OC
- outcome [1]: inactive
- outcome [2]: inactive

Compound: O=C(c1ccccc1)c1ccc2n1CC[C@H]2C(=O)O
- outcome [1]: inactive
- outcome [2]: inactive

Compound: CC(=O)/C(C)=N\O
- outcome [1]: inactive
- outcome [2]: inactive

Compound: N[C@H](Cc1cccc(-c2ccccc2CP(=O)(O)O)c1)C(=O)O
- outcome [1]: inactive
- outcome [2]: inactive

Compound: C[C@@H](COc1ccc(/C=C\c2ccccc2)cc1)[N+](C)(C)C
- outcome [1]: inactive
- outcome [2]: inactive

Compound: CN1CCc2cc(Cl)c(O)cc2[C@H](c2ccccc2)C1
- outcome [1]: inactive
- outcome [2]: inactive

Compound: CCCCCCCCCCCCCCCC(=O)O[C@H](CC(=O)O)C[N+](C)(C)C
- outcome [1]: inactive
- outcome [2]: inactive

Compound: CN1C(=O)CC[C@@H]1c1cccnc1
- outcome [1]: inactive
- outcome [2]: inactive

Compound: CCCCC[C@H](O)CCCC(=O)O
- outcome [1]: inactive
- outcome [2]: inactive

Compound: COc1ccccc1N1CCN(C[C@@H](O)COc2cccc3ccccc23)CC1
- outcome [1]: inactive
- outcome [2]: inactive

Compound: N=C1Sc2ccccc2C2=NCCCN12
- outcome [1]: inactive
- outcome [2]: inactive

Compound: CN1C[C@@H](C(=O)N[C@]2(C)O[C@]3(O)[C@H]4CCCN4C(=O)[C@H](Cc4ccccc4)N3C2=O)C[C@H]2c3cccc4[nH]cc(c34)C[C@@H]21
- outcome [1]: inactive
- outcome [2]: inactive

Compound: C[C@@]12C(=O)OC(=O)[C@@]1(C)[C@H]1CC[C@@H]2O1
- outcome [1]: inactive
- outcome [2]: inactive

Compound: O=C(O)[C@@H]1CCCN[C@H]1C(=O)O
- outcome [1]: inactive
- outcome [2]: inactive

Compound: CNc1ncnc2c1ncn2[C@@H]1O[C@@H](CO)[C@H](O)[C@@H]1O
- outcome [1]: inactive
- outcome [2]: inactive

Compound: C=C[C@@]1(C)CC(=O)[C@@]2(O)[C@@]3(C)[C@H](O)CCC(C)(C)[C@@H]3[C@H](O)[C@H](OC(C)=O)[C@]2(C)O1
- outcome [1]: inactive
- outcome [2]: inactive

Compound: COc1cccc(OC)c1OCCNC[C@@H]1COc2ccccc2O1
- outcome [1]: inactive
- outcome [2]: inactive

Compound: N#CC(=C(/N)Sc1ccccc1N)/C(C#N)=C(/N)Sc1ccccc1N
- outcome [1]: inactive
- outcome [2]: inactive

Compound: O=c1ccn([C@@H]2O[C@@H](COP(=O)(O)OP(=O)(O)O)[C@H](O)[C@@H]2O)c(=O)[nH]1
- outcome [1]: inactive
- outcome [2]: inactive

Compound: CCCC[C@]1(C2CCCC2)Cc2cc(OCC(=O)O)c(Cl)c(Cl)c2C1=O
- outcome [1]: inactive
- outcome [2]: inactive

Compound: CC(N)=NCCC[C@H](N)C(=O)O
- outcome [1]: inactive
- outcome [2]: inactive

Compound: O=C(/C=C\c1ccc(O)c(O)c1)OCCc1ccccc1
- outcome [1]: inactive
- outcome [2]: inactive

Compound: NC(N)=NC(=O)c1nc(Cl)c(N2CCCCCC2)nc1N
- outcome [1]: inactive
- outcome [2]: inactive

Compound: CNCC[C@H](Oc1ccccc1C)c1ccccc1
- outcome [1]: inactive
- outcome [2]: inactive

Compound: CC(C)(C)NC[C@H](O)c1cc(O)cc(O)c1
- outcome [1]: inactive
- outcome [2]: inactive

Compound: CN(C)CC[C@@H](c1ccccc1)c1ccccn1
- outcome [1]: inactive
- outcome [2]: inactive

Compound: CC(=O)[C@@]1(O)Cc2c(O)c3c(c(O)c2[C@H](O[C@H]2C[C@H](N)[C@H](O)[C@H](C)O2)C1)C(=O)c1ccccc1C3=O
- outcome [1]: inactive
- outcome [2]: inactive

Compound: CC(C)[C@H]1C(=O)C(C(N)=O)=C(O)[C@]2(O)C(=O)C3=C(O)c4c(O)ccc(N(C)C)c4C[C@H]3C[C@@H]12
- outcome [1]: inactive
- outcome [2]: inactive

Compound: Nc1ncnc2c1ncn2[C@@H]1O[C@@H](C(=O)NC2CC2)[C@H](O)[C@@H]1O
- outcome [1]: inactive
- outcome [2]: inactive

Compound: NS(=O)(=O)c1cc2c(cc1Cl)N[C@@H]([C@@H]1C[C@@H]3C=C[C@H]1C3)NS2(=O)=O
- outcome [1]: inactive
- outcome [2]: inactive

Compound: O=C(OCCN1CCCCC1)c1c[nH]c2ccccc12
- outcome [1]: inactive
- outcome [2]: inactive

Compound: COc1cc2nc(N3CCN(C(=O)OCc4ccccc4)[C@H](C(=O)NC(C)(C)C)C3)nc(N)c2cc1OC
- outcome [1]: inactive
- outcome [2]: inactive

Compound: Nc1ncnc2c1nc(Sc1ccc(Cl)cc1)n2[C@@H]1O[C@H]2COP(=O)(O)O[C@@H]2[C@H]1O
- outcome [1]: inactive
- outcome [2]: inactive

Compound: Nc1ncnc2c1ncn2[C@@H]1CCCO1
- outcome [1]: inactive
- outcome [2]: inactive

Compound: O=C(O)/C=C\[C@H](O)c1ccc(Cl)cc1
- outcome [1]: inactive
- outcome [2]: inactive

Compound: Nc1nc(Cl)nc2c1ncn2[C@@H]1O[C@@H](CO)[C@@H](O)[C@H]1O
- outcome [1]: inactive
- outcome [2]: inactive

Compound: CC(C)(C(=O)O)c1ccc([C@@H](O)CCCN2CCC(C(O)(c3ccccc3)c3ccccc3)CC2)cc1
- outcome [1]: inactive
- outcome [2]: inactive

Compound: O=c1n(CC2CO2)c(=O)n(CC2CO2)c(=O)n1CC1CO1 (stereo not drawn)
- Potency [3]: 31.6 µM (active)

Compound: S=C(Nc1ccccc1)Nc1nccs1
- outcome [1]: inactive
- outcome [2]: inactive

Compound: CSc1ccc2c(c1)[C@H](N1CCN(C)CC1)Cc1ccccc1S2
- outcome [1]: inactive
- outcome [2]: inactive

Compound: CCN(CC)CCC[C@H](C)Nc1c2ccc(Cl)cc2nc2ccc(OC)cc12
- outcome [1]: inactive
- outcome [2]: inactive

Compound: Cn1cc(C(F)(F)F)nc1-c1ccc(OC[C@@H](O)CNCCOc2ccc(O)c(C(N)=O)c2)cc1
- outcome [1]: inactive
- outcome [2]: inactive

Compound: C=C(C)[C@@H]1CC=C(C(=O)O)CC1
- outcome [1]: inactive
- outcome [2]: inactive

Compound: O=C1N=C(O)CN1/N=C\c1ccc(-c2ccc([N+](=O)[O-])cc2)o1
- outcome [1]: inactive
- outcome [2]: inactive

Compound: CN1CCN([C@@H]2Cc3ccccc3Sc3ccc(Cl)cc32)CC1
- outcome [1]: inactive
- outcome [2]: inactive

Compound: COc1cc([C@H](O)C(=O)O)ccc1O
- outcome [1]: inactive
- outcome [2]: inactive

Compound: Cc1ccc(OC[C@H](O)[C@H](C)NC(C)C)c2c1CCC2
- outcome [1]: inactive
- outcome [2]: inactive
